Our source for the growth values is PubChem BioAssay (NCI).

Molecules are shown by their SMILES. This is part of a sample that, as a whole, favours compounds with a hit. Of some 83,000 tested, about 20% had one in any assay.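 How to read the values: 0–100, growth inhibition (40 = 60% inhibited); 0, no net growth; -100 to 0, cell death (-40 = 40% of starting cells died; -100 = all dead).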 Active and inactive are the calls of the source. The calls were made as follows: active = growth percent below 10; inactive = the rest.

The experiment deals with OVCAR-4 ovarian. The experiment in a line: NCI-60 one-dose screen, 48 h (100 = growth as untreated, 0 = no growth, -100 = all killed). The settings on record: 10 µM unless noted.
Turning to `ClC(Cl)c1nc(-c2cccs2)n2nc(-c3ccccc3)cc2n1`, the growth was 10.7% (inactive). For `O=C(COc1ccc(C2SCC(=O)N2c2ccccc2)cc1)c1ccccc1` (stereo unspecified), the growth was 107% (inactive). With `c1ccc(-c2n(Cc3ccc4ccccc4c3)c3c4ccccc4c4ccccc4c3[n+]2Cc2ccc3ccccc3c2)cc1` the figure was -73.4% (active); with `O=C1[C@@H]2Cc3c([nH]c4ccccc34)[C@H](c3c(Cl)cccc3Cl)N2C(=O)CN1C1CCN(Cc2c(F)cccc2F)CC1`, 76.3% (inactive). For `NCCN1CCN(c2nc(-c3ccccc3)nc3nc(-c4ccccc4)oc23)CC1`, the growth was -59.7% (active). To `C/C(=C(/C)C1CC1CCN(C(=O)c1ccccn1)S(=O)(=O)c1ccc(C)cc1)C1CCCCC1` (stereo unspecified) belongs 83.8% (inactive); to `Cc1nn(-c2ccccc2)cc1/C=N/Nc1nc(Nc2ccccc2)nc(Nc2ccc(S(N)(=O)=O)cc2)n1`, 14.9% (inactive).

For the compound `Brc1cccc(/C=N/Nc2nc(N/N=C/c3cccc(Br)c3)nc(N3CCOCC3)n2)c1`, the growth is 54.2% (inactive). Take `COc1cc(/C=C2\SC(=O)NC2=O)ccc1OCC(=O)Nc1ccc(C(=O)/C=C/c2cc3ccccc3nc2Cl)cc1`: the growth is 52.9% (inactive).

Turning to `O=c1oc2ccc(-c3ccc(F)cc3F)cc2c(=O)n1-c1ccc(F)c(F)c1`, the growth was 9.07% (active). For `CC[C@@](C)(NC(=O)C(C)(C)NC(=O)[C@@H](NC(=O)[C@@H]1CCCN1C(=O)C(C)(C)NC(=O)[C@H](CC(C)C)NC(=O)CNC(=O)C(C)(C)NC(=O)[C@@H](NC(=O)C(C)(C)NC(=O)[C@H](CCC(N)=O)NC(=O)[C@H](C)NC(=O)C(C)(C)NC(=O)[C@H](C)NC(=O)C(C)(C)NC(=O)[C@@H]1CCCN1C(=O)C(C)(C)NC(C)=O)C(C)C)C(C)C)C(=O)N[C@@H](CCC(N)=O)C(=O)N[C@@H](CCC(N)=O)C(=O)N[C@H](CO)Cc1ccccc1`, the growth is 59.2% [4.25 µM] (inactive). On to `O=C(/C=C/c1cn(-c2ccccc2)nc1-c1ccc(Cl)cc1)c1cc2ccccc2oc1=O`, for which the growth was 57.2% (inactive).

As for `CCN1C(=O)N(CC)C2SC(N/N=C/c3ccc(OC)cc3)=NC21` (stereo unspecified), the growth was 69.1% (inactive). Regarding `O=C(O)c1ccc(-n2cc(CNc3ccc(F)cc3)c(-c3ccc(C(F)(F)F)cc3)n2)cc1`, the growth was 86.8% (inactive). With `COc1cc(/C=C/C(=O)c2ccc(NC(=O)COc3cccc4cccnc34)cc2)cc(OC)c1OC`, the growth is 84.3% (inactive). For the compound `COc1cc(CNC(=O)Cc2ccccc2[N+](=O)[O-])ccc1OCC(=O)NO`, the growth is 116% (inactive). Take `Oc1ccc(CSc2nnc(-c3cnccn3)o2)c2cccnc12`: the growth is 36.6% (inactive).

For `O=C(NCCCNc1cc(-c2cn(-c3ccccc3)nc2-c2cccc(O)c2)ccn1)Nc1ccc(F)cc1`, the growth was 30.9% (inactive). Take `COc1ccc(-c2nn(-c3ccccc3)cc2/C=C/C(=O)c2ccc(NC(=O)CCCCCCC(=O)NO)cc2)cc1`: the growth is 97.5% (inactive). Regarding `O=C1[C@H]2Cc3c([nH]c4ccccc34)[C@@H](c3c(Cl)cccc3Cl)N2C(=O)CN1C1CCN(Cc2ccccc2)CC1`, the growth is 83.9% (inactive). `COc1cccc(/C=C/C(=O)c2ccc(NC(=O)COc3cccc4cccnc34)cc2)c1`: the growth was 101% (inactive).

`CCCC(=O)NC(c1cccnc1)c1cc(Cl)c2cccnc2c1O` (stereo unspecified): the growth was 22.7% (inactive). To `C/C(=N/Nc1nc(N/N=C(/C)c2ccc([N+](=O)[O-])cc2)nc(N2CCOCC2)n1)c1ccc([N+](=O)[O-])cc1` belongs 77.6% (inactive); to `Oc1ccc(CSc2nnc(-c3cnccn3)n2-c2ccccc2)c2cccnc12`, 16.5% (inactive).

For the compound `CCOC(=O)C1=C(C)Nc2nc3ccccc3n2C1c1ccccc1` (stereo unspecified), the growth was 83.7% (inactive). Regarding `Oc1ccc(CSc2nnc(-c3ccc(Br)cc3)o2)c2cccnc12`, the growth was 22% (inactive).

With `CNC(=O)c1cc(N2CCc3cc(NC(=O)Nc4ccc(Cl)c(Cl)c4)ccc32)ccn1`, the growth was 86.4% (inactive). For the compound `COc1cc2cc(Oc3ccc(NC(=O)Nc4cc(C(F)(F)F)cc(C(F)(F)F)c4)cc3)c(C)nc2cc1OCCN(C)C`, the growth was 104% (inactive). With `Cc1cc(O)c(=O)cc2c1C[C@H]1CC(C)(C)/C=C/C[C@]3(C)Oc4cc(=O)c(O)cc(C)c4C[C@H]3C[C@H](O)[C@@]1(C)O2` the figure was 9.74% (active); with `COc1ccc(-c2nnc(SCc3ccc(O)c4ncccc34)n2-c2ccccc2)cc1`, 13.6% (inactive). To `O=C(CCCCCCN1CC(=O)N2[C@@H](c3ccc(Cl)c(F)c3)c3[nH]c4ccccc4c3C[C@H]2C1=O)NO` belongs 84.3% (inactive).
